Screens (PubChem BioAssay)
A selection: hits, their analogues and other compounds. The true share with any hit is near 7.6%.
BRCA1 expr up = qHTS Assay to Identify Small Molecule Activators of BRCA1 Expression; Potency, µM (series often up to 46.1 µM), most hits filed as activators; 380,000 tested, 1.1% active; MCF7-BRCA1-FFLuc reporter, luminescence, 48 h; response scale: scaled: vehicle 0%, 10 µM genistein 100%; further: nearly all actives have a fitted effect of over 80% in size
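MCF7-BRCA1-FFLuc cells, 2000/well in phenol-red-free MEM, attached 2 h then treated 48 h at 37 C. Luciferase luminescence read 15 min after reagent; normalized to genistein maximum activation (10microM) and DMSO, concentration-response fitted.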
ELG1 DNA repair = qHTS screen for small molecules that inhibit ELG1-dependent DNA repair in human embryonic kidney (HEK293T) cells expressing luciferase-tagged ELG1. HEK293T ELG1-luciferase reporter, luminescence, 16 h; DNA damage induced by 5-fluorouridine. Potency, µM (titrated, usually from 46.1 µM), actives largely listed as inhibitors. 330,000 tested, 2.3% active. AID 504467, 2011; further: nearly all actives have a fitted effect of over 55% in size
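Cells (2,000 per well) received 5-fluorouridine plus test compound or DMSO and were incubated 16 hr at 37 °C, 5% CO2. Luciferase activity was read by luminescence 30 min after ONE-Glo addition; signal suppression marked inhibition of damage-induced ELG1 function.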
Gal4-VP16 FLuc = VP16 counterscreen qHTS for inhibitors of ROR gamma transcriptional activity. Drosophila S2 Gal4-VP16 UAS-luciferase, luminescence, 20 h. Potency, µM (doses to about 53.6 µM), usual class: inhibitors. 310,000 tested, 3.5% active;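 further: Gal4-VP16 expression switched on by copper sulfate through the metallothionein promoter; nearly all actives have a fitted effect of over 50% in size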
RORg inh = qHTS for inhibitors of ROR gamma transcriptional activity. AID 2551, 2010. Nuclear receptor ROR-gamma (Mus musculus), P51450. 310,000 tested, 5.4% active. Drosophila S2 Gal4-RORgamma UAS-luciferase reporter, 20 h. Potency, µM (highest dose often 53.6 µM), usual class: inhibitors; further: nearly all actives have a fitted effect of over 60% in size
Target sequence (P51450 whole entry, looked up, the tested form may be a part): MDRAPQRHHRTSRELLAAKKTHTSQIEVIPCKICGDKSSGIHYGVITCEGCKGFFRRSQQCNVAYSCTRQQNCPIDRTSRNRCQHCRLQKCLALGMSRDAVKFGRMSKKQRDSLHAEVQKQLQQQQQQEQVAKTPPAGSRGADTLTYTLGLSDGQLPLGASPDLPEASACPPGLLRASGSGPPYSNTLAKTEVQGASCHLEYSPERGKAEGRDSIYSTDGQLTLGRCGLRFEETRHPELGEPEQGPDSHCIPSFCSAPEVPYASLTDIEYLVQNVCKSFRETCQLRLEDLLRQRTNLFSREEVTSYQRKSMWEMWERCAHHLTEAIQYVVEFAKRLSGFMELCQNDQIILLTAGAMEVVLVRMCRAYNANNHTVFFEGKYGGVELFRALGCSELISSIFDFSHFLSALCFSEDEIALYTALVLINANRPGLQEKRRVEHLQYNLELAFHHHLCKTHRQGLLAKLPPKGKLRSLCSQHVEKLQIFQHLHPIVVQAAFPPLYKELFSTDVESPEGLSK
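Drosophila S2 cells stably expressing Gal4-DBD/mouse RORγ fusion under metallothionein promoter plus UAS-luciferase; compound 1 h, then 700 uM CuSO4 induction for 20 h at ambient temperature; inhibition read as reduced luminescence.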
Giardia kill = Small Molecules that selectively kill Giardia lamblia: qHTS | Giardia lamblia trophozoite viability | activity change, % at 7.66 µM, hits read low | 340,000 tested, 0.15% active | AID 540267, 2011; in the data active means activity change below about -80%; inconclusive means between about -30% and that limit;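 further: parasites exposed to compound for two days anaerobically before the ATP read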
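Each well holds 100 Giardia trophozoites and compound. After two days (48 hrs) at 37 deg C in anaerobic conditions, ATP is quantified by luminescence.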
p53 reactivator = qHTS assay for re-activators of p53 using a Luc reporter | AID 504706, 2011 | Potency, µM (series often up to 92.2 µM), usual class: activators | H1299 p53-A138V BP100-luciferase reporter, luminescence, 24 h | 320,000 tested, 0.063% active; further: nearly all actives have a fitted effect of over 45% in size
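H1299 (p53-null), stable ts p53-A138V + BP100-Luc; 1000 cells/well, Opti-MEM/10% FBS; cpd 4 pt, 1:5; 24 h, 37 deg C, 5% CO2; detection reagent 10 min RT; luminescence.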
Large screens that a line does not name were inactive. Unless noted, the call rests on the fitted dose curve; in most records, active means well fitted curve in the direction sought with a large enough effect; inconclusive means small, poorly fitted or top-dose-only effect, or another doubt; inactive means no such curve, though single readings can be large; an effect the other way counts as inactive or inconclusive.

COc1ccc(C(=O)Nn2c(C)nc3ccccc3c2=O)c(OC)c1	none
CCN1C(=O)CC(N2CCN(c3ccc(C(=O)c4ccncc4)cc3)CC2)C1=O (configuration not stated)	ELG1 DNA repair 15µM, Gal4-VP16 FLuc inconclusive
C/C=C/c1ccc(OCC(=O)Nc2cc(OC)c(OC)c(OC)c2)c(OC)c1	ELG1 DNA repair 15µM
COc1cc(C2=NOC(C(=O)N3CCCCCC3)C2)cc(OC)c1OC (configuration not stated)	ELG1 DNA repair 7.3µM
CCCCCC(=O)NC(=S)Nc1cccc(C(C)=O)c1	ELG1 DNA repair inconclusive, Gal4-VP16 FLuc inconclusive, RORg inh 2.82µM, p53 reactivator inconclusive
CC(Cc1cccs1)NC(=O)c1cccs1 (configuration not stated)	BRCA1 expr up inconclusive, ELG1 DNA repair inconclusive
COc1ccc(OCC(=O)Nc2ccc(N3CCN(C(=O)c4ccccc4)CC3)c(Cl)c2)cc1	ELG1 DNA repair 11.6µM, Gal4-VP16 FLuc inconclusive
COc1ccc(Nc2cc(C)nc(NCc3ccccc3)n2)cc1	ELG1 DNA repair 18.3µM
COc1ccc(NC(=O)n2nc(OC(=O)c3cccs3)cc2N)cc1	BRCA1 expr up 12.6µM, ELG1 DNA repair inconclusive
COc1cc(OC)c(OC)cc1/C=C1/Cc2ccccc2C1=O	none
Fc1ccccc1/C=N/n1c(COc2ccccc2)n[nH]c1=S	Gal4-VP16 FLuc inconclusive, RORg inh 6.3µM
Cc1ccccc1OCc1nnc(SCC(=O)N2CCc3ccccc32)n1C	none
O=C(c1cccc(C(=O)N(c2ccccn2)C2CCCCC2)c1)N(c1ccccn1)C1CCCCC1	ELG1 DNA repair inconclusive
CCN(CC)CC(=O)c1c(N)n(Cc2ccccc2)c(=O)n(C)c1=O	none
Cc1sc(Cc2nc(O)cs2)nc1-c1ccccc1	RORg inh 11µM
CCN(CC)c1ccc(/C=N/Nc2nc3ccccc3[nH]2)c(O)c1	ELG1 DNA repair inconclusive, Gal4-VP16 FLuc 2.8µM, RORg inh 3.5µM, p53 reactivator 18µM
O=[N+]([O-])c1cccc(-c2ccc(SCc3ccccn3)nn2)c1	BRCA1 expr up 6.3µM, ELG1 DNA repair inconclusive, Gal4-VP16 FLuc inconclusive, RORg inh inconclusive, p53 reactivator inconclusive
COc1ccc(OCC(=O)N2CCN(c3nnc(-c4ccccc4)c4ccccc34)CC2)cc1	ELG1 DNA repair 16.4µM, Gal4-VP16 FLuc inconclusive, RORg inh inconclusive
OCCC1CN(Cc2cnc(-c3ccc(Cl)cc3)nc2)CCN1C1CCCC1 (configuration not stated)	ELG1 DNA repair 6.51µM
CCCC(=O)NC(c1ccc(N(C)C)cc1)c1ccc2cccnc2c1O (configuration not stated)	ELG1 DNA repair inconclusive, Gal4-VP16 FLuc 2.82µM, RORg inh 2.51µM (no result: p53 reactivator)
COc1ccc(COC(=O)C2CC(=O)N(Cc3ccc(C)cc3)C2)cc1 (configuration not stated)	none
Cn1c(O)c(N=NC(=O)CNC(=O)c2ccccc2)c2ccccc21	none
COc1ccc(-c2nc3nc(SC)nn3cc2C)cc1F	Gal4-VP16 FLuc 25µM
Cc1ccccc1NC(=O)CSc1nnc2ccc(-c3ccncc3)nn12	none (no result: Gal4-VP16 FLuc, RORg inh)
O=C(N/N=C/c1ccccc1)c1ccc(-c2ccccc2)cc1	none
Cc1ccc(OCc2nnc(SCC(=O)Nc3cc(C)on3)n2C)cc1	none
Cn1nc(-c2ccc(Cl)cc2)c2cc(C(=O)NC3CC3)sc21	Gal4-VP16 FLuc 12.6µM, RORg inh inconclusive
Cc1cccnc1NC(=O)c1ccc(Cl)c(S(=O)(=O)N2CCCC2)c1	Giardia kill inconclusive
C/C(=N/NC(=O)c1ccc(C)s1)c1cccnc1	ELG1 DNA repair inconclusive
Cc1ccc(S(=O)(=O)N2CCCc3cc(NC(=O)c4c(F)cccc4F)ccc32)cc1	ELG1 DNA repair 23.1µM
Cc1ccc(-c2csc3ncnc(SCC(N)=O)c23)cc1	RORg inh 1.6µM
CN1CCN(C(=O)c2cnn3c(C(F)(F)F)cc(-c4cccs4)nc23)CC1	ELG1 DNA repair 5.8µM
Cc1ccc(O)c(N=Nc2ccc(S(=O)(=O)N3CCOCC3)cc2)c1	none
CC(C)c1ccc(NC(=O)COC(=O)/C=C/c2cccc([N+](=O)[O-])c2)cc1	ELG1 DNA repair inconclusive, RORg inh inconclusive
CCCCc1ccc(NC(=S)NCCc2ccc(F)cc2)cc1	Gal4-VP16 FLuc 5.62µM, RORg inh 2.24µM
Oc1ccc(N=Nc2n[nH]c(-c3ccccc3)n2)cc1	BRCA1 expr up inconclusive, ELG1 DNA repair inconclusive, RORg inh inconclusive, p53 reactivator inconclusive
O=C(CN1CCN(CC(=O)Nc2ccccc2F)CC1)Nc1cccc(F)c1	none
COCc1nc2oc3ccc(C)cc3c(=O)c2cc1C(=O)OC	BRCA1 expr up 3.16µM, ELG1 DNA repair inconclusive
COc1ccc(N(C)S(=O)(=O)c2cccc(C(=O)Nc3ccc(-n4cnnn4)cc3)c2)cc1	ELG1 DNA repair 18.4µM, Gal4-VP16 FLuc inconclusive, RORg inh inconclusive
CC1CCCN(c2ccc(C(=O)Nc3ccc4c(c3)OCO4)cc2[N+](=O)[O-])C1 (configuration not stated)	ELG1 DNA repair 20.6µM, RORg inh inconclusive
Cc1ccc(-n2c(Cc3ccccc3)nnc2SCC(=O)NNC(=O)Cc2ccccc2)cc1	none
CCCc1cc2c(=O)c(-c3ccc4c(c3)OCCO4)coc2cc1OS(C)(=O)=O	ELG1 DNA repair inconclusive, RORg inh inconclusive
CCCCC(=O)NC(c1ccc(OC)cc1)c1ccc2cccnc2c1O (configuration not stated)	none (no result: ELG1 DNA repair, Gal4-VP16 FLuc, RORg inh, Giardia kill, p53 reactivator)
COC(CNS(=O)(=O)c1cc2c3c(c1)CCN3C(=O)CC2)OC	none
Nc1nc(CSc2nnnn2-c2ccc(F)c(Cl)c2)nc(N2CCOCC2)n1	none (no result: ELG1 DNA repair, Gal4-VP16 FLuc, RORg inh, p53 reactivator)
CCOC(=O)Cc1c(C)nc2c(-c3cccc(Br)c3)c[nH]n2c1=O	ELG1 DNA repair 16µM, Gal4-VP16 FLuc 14µM, RORg inh 4.5µM
Cc1ccccc1C(=O)NC(=S)NCc1ccccc1	Gal4-VP16 FLuc 7.1µM, RORg inh 6.3µM (no result: p53 reactivator)
O=C(CCSc1ccc(Cl)cc1)c1ccco1	Gal4-VP16 FLuc inconclusive, RORg inh 11µM
CN1C2CCC1CC(NC(=O)CSCc1ccc(Cl)cc1Cl)C2 (configuration not stated)	ELG1 DNA repair inconclusive
O=C1CC(c2cccc(Oc3ccccc3)c2)NC(=O)N1 (configuration not stated)	none
COc1ccc(Cl)cc1N(CC(=O)Nc1ccc2c(c1)OCCO2)S(C)(=O)=O	ELG1 DNA repair inconclusive
